Each structure is given as a SMILES string. The whole screen tested about 280,000 compounds, of which about 1,100 (0.39%) were called active. Inconclusive results (about 7%) are left out. Calls come from the whole dose curve; as a rule, active = well fitted inhibition curve with a large enough effect; inconclusive = small, poorly fitted or top-dose-only effect, or effect the other way; inactive = flat fitted curve, though single readings scatter. The entries come from a sample that favours actives as a whole. Entries that show only a call come without a potency.
Potency is the fitted concentration of half-maximal effect.

The target in this test is Microtubule-associated protein tau (Homo sapiens) (UniProt P10636). The test can be described thus: qHTS for Inhibitors of Tau Fibril Formation, Fluorescence Polarization. Note: nearly all actives have a fitted effect of over 55% in size. The settings on record: K18 P301L tau heparin fibrillization, Alexa594 FP, 6 h; series mostly up to 57.7 µM. From the text: NIH Molecular Libraries Probe Production Network [MLPCN]
Sequence of Microtubule-associated protein tau (Homo sapiens) (P10636 561-689 P618L limits assumed): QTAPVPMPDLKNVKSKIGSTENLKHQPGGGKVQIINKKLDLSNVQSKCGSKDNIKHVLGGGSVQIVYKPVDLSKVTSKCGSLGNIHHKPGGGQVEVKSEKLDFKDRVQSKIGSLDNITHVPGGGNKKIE
NIH Chemical Genomics Center [NCGC]
Assay Provider: Carlo Ballatore, University of Pennsylvania
The microtubule-associated protein tau is an abundant protein in the axons of neurons that stabilizes microtubules. With its ability to modulate microtubule dynamics, tau contributes directly or indirectly, to key structural and regulatory cellular functions. Particularly important is the influence tau exerts on axonal transport, which allows signaling molecules, trophic factors and other essential cellular constituents to travel along the axons. Under pathological conditions, tau becomes sequestered into insoluble aggregates called neurofibrillary tangles. This phenomenon is believed to have pathological consequences by promoting axonal transport deficits that ultimately lead to synaptic dysfunction and neuronal loss. To identify inhibitors of tau aggregation, a heparin-induced tau fibril formation assay was used that employed a recombinantly expressed fragment of tau, K18 (Q242-E372), bearing a P301L mutation (Gustke et al. 1994; Hong et al. 1998).
Gustke, N., B. Trinczek, et al. (1994). "Domains of tau protein and interactions with microtubules." Biochemistry 33(32): 9511-22.
Hong, M., V. Zhukareva, et al. (1998).
Li, W. and V. M. Lee (2006). "Characterization of two VQIXXK motifs for tau fibrillization in vitro." Biochemistry 45(51): 15692-701.
von Bergen, M., S. Barghorn, et al. (2001). "Mutations of tau protein in frontotemporal dementia promote aggregation of paired helical filaments by enhancing local beta-structure." J Biol Chem 276(51): 48165-74.
NCGC Assay Protocol Summary:
For screening, 2 uL/well human K18 P301L (15 uM unlabeled and 0.24 uM Alexa 594-labeled tau final concentrations) in reagent buffer (100 mM sodium acetate pH 7) was dispensed into black solid 1536-well plates (Grenier) using a solenoid-based dispenser. Following transfer of 23 nL compound or DMSO vehicle by a pin tool, 2 uL/well heparin (20 uM final concentration) in reagent buffer was added and the plate centrifuged 15 s at 1000 RPM. Plates were incubated 6 hr at 37 C and then 1 uL/well ThT (30 uM final concentration) was added. After a 1 hr ambient incubation, the plates were read by an Envision (Perkin Elmer) to monitor Alexa 594 FP (555 nm excitation and 632 nm emission).
Keywords: NIH Roadmap, MLPCN, MLI, MLSMR, NCGC, qHTS, tau, tauopathies, Alzheimer's disease, fibril, neurodegeneration, aggregation
On the technique in general: Quantitative high-throughput screening tests each substance at several concentrations.
For the compound `c1ccc(CSc2nnc(-c3ccco3)c(-c3ccco3)n2)cc1`, the Potency was 12.6 µM (active). On to `Cc1ccc(C(=O)N2c3ncnn3C3(CCCCC3)[C@@H]3CCCC[C@@H]32)cc1`, for which the Potency entry was “inactive”. With `CCCC(=O)Nc1cc(C(=O)NCc2ccc(OC)cc2)ccc1S(=O)(=O)c1ccc(Cl)cc1` the entry was “inactive”. With `Cc1ccc(Cl)cc1N1CCN(C(=O)CN2C(=O)COc3ccc(S(=O)(=O)N4CCOCC4)cc32)CC1` the entry was “inactive”; with `O=C(CCN1C(=O)/C(=C/c2cccs2)SC1=S)NNC(=O)c1cccc(O)c1`, 35.5 µM (active). The value for `Fc1ccc(CSc2nc(NCc3ccccc3)c3ccccc3n2)cc1` was “inactive”; that for `c1ccc2c(Nc3ccncc3)nc(-c3ccoc3)nc2c1` was “inactive”.

`Cc1ccnc(-n2sc3ccccc3c2=O)n1`: the Potency is 25.1 µM (active).

Turning to `C(=N\N1CCN(c2ccccn2)CC1)/C1=C(N2CCOCC2)C(=C/c2ccccc2)/CC1`, the Potency entry is “inactive”. The value for `CCN(CC)c1ccc2oc(=O)c(C)nc2c1` was 12.6 µM (active); that for `COc1ccccc1Oc1nc(-c2cccnc2)nc2ccccc12` was “inactive”.

Take `O=C(COC(=O)c1ccccc1)Nc1cccc(S(=O)(=O)N2CCOCC2)c1`: the Potency result was “inactive”. For `O=C(Nc1nnc(SCc2ccccc2)s1)c1ccco1`, the Potency entry was “inactive”. The value for `O=C(NCC(c1cccnc1)N1CCc2ccccc21)c1cccc(C(F)(F)F)c1` (stereo unspecified) was “inactive”. For the compound `CC(C)C[C@H](NC(=O)Nc1cccc(C(F)(F)F)c1)C(=O)O`, the Potency result is “inactive”. With `Cc1cccc(NC(=O)Cn2nc(-c3ccc(Cl)cc3)c3ccccc3c2=O)c1` the entry was “inactive”; with `COc1ccc(N2CCN(c3nc(-c4ccccc4F)nc4ccccc34)CC2)cc1`, “inactive”; with `CC(C)(C)c1nnc(NC(=O)C2c3ccccc3Oc3ccccc32)s1`, 15.8 µM (active).

Turning to `CCN(CC)S(=O)(=O)c1ccc2c(c1)N(CC(=O)NCC(C)c1ccccc1)C(=O)CO2` (stereo unspecified), the Potency result is “inactive”. With `O=C(Nc1ccc(-c2nc3cc(NC(=O)c4ccccc4Cl)ccc3o2)cc1)c1ccccc1Cl` the entry was “inactive”; with `O=S(=O)(c1ccccc1)c1nc(-c2ccc(Cl)cc2Cl)oc1N1CCCCC1`, “inactive”. The value for `COc1cc2c(=O)c(S(=O)(=O)c3ccc(C(C)C)cc3)cn(Cc3ccccc3C)c2cc1OC` was “inactive”; that for `CC1=C/C(=N\OS(=O)(=O)c2ccccc2)C=CC1=O` was 12.6 µM (active).

On to `CC/C(O)=N\S(=O)(=O)c1ccc(N=NN(C)C)cc1`, for which the Potency entry is “inactive”. With `CCc1ccccc1NC(=O)N1CCN(C(=O)c2nsc3ccccc23)CC1` the entry was “inactive”; with `CCN(CC)c1ccc(/C=N/Nc2nc(C)cc(C)n2)c(O)c1`, “inactive”. With `c1ccc2c(Nc3ccncc3)nc(-c3ccc4c(c3)OCO4)nc2c1` the figure was 10 µM (active); with `CCc1nnc(NC(=O)CCCSc2nc3ccccc3[nH]2)s1`, “inactive”; with `Cc1ccc(C)c(N2CCN(c3ccc4cc(S(=O)(=O)N5CCC(C)CC5)ccc4n3)CC2)c1`, “inactive”. As to `Cc1cccc(NC(=O)c2cccc(C(F)(F)F)c2)c1`, the Potency result is “inactive”. The value for `CCC(C)(C)NC(=O)C1c2ccccc2Oc2ccccc21` was “inactive”; that for `O=C(CNS(=O)(=O)c1cccs1)N1CCN(c2ccccc2Cl)CC1` was “inactive”; that for `CSc1nc(Nc2ccc(F)cc2)cc(-c2ccccc2)n1` was 15.8 µM (active). With `COc1ccc2c(c1OC)C(=O)OC2c1c(O)nc(SC)n(-c2ccccc2)c1=O` (stereo unspecified) the entry was “inactive”; with `CCOC(=O)c1ccc(NC(=O)CSc2nc3c([nH]c4ccccc43)c(=O)n2C)cc1`, “inactive”; with `O=C(Cn1c(=O)n(Cc2ccccc2)c(=O)c2sc3ccccc3c21)Nc1ccccc1F`, 28.2 µM (active). Regarding `COc1ccc(-n2c(=O)c3c(c4cc(OC)ccc4n3C)n(Cc3cccc(C)c3)c2=O)cc1`, the Potency result was “inactive”.

For the compound `Fc1ccc(Nc2nc(SCc3ccccc3Cl)nc3ccccc23)cc1`, the Potency was 6.31 µM (active). The value for `Cc1ccc(NC(=O)Nc2sc3nc4n(c(=O)c3c2C)CCC(C)CC4)c(Cl)c1` (stereo unspecified) was “inactive”. The value for `Cc1c(Cl)cccc1-c1ccc(CNCCCSc2nnnn2C)o1` was “inactive”; that for `CC1CCCCN1CC(=O)N1CCCc2c1c(=O)oc1ccc(OCc3ccccc3)cc21` (stereo unspecified) was “inactive”; that for `COc1ccc2c(c1OC)C(=O)OC2Nc1nc(-c2ccccc2)cs1` (stereo unspecified) was 31.6 µM (active).

Turning to `CCc1ccc(-c2cc(C(=O)NCc3ccco3)c3ccccc3n2)s1`, the Potency is 28.2 µM (active). The value for `CCC(C)NC(=O)C1c2ccccc2Oc2ccccc21` (stereo unspecified) was “inactive”. The value for `CCOc1ccccc1NC(=O)Cn1c(=O)n(Cc2ccco2)c(=O)c2sc3ccccc3c21` was “inactive”; that for `COc1ccccc1CNC(=O)NCc1noc2ccc(C)cc12` was “inactive”; that for `Cc1c(C(=O)NCc2ccccc2Br)oc2ccc3c(c12)C(=O)CC(C)(C)O3` was “inactive”. With `COC(=O)c1scc(-c2ccccc2)c1S(=O)(=O)Nc1ccccc1` the entry was “inactive”.

Take `CN(C)S(=O)(=O)c1cccc(C(=O)Nc2cccnc2)c1`: the Potency result was “inactive”. With `O=C1C(c2ccccn2)=[N+]([O-])c2ccccc21` the figure was 7.94 µM (active). With `Fc1ccc(C(Nc2ccc(Cl)c(C(F)(F)F)c2)c2nnc(-c3ccccc3)o2)cc1` (stereo unspecified) the entry was “inactive”.

Values taken from PubChem BioAssay AID1468 (National Center for Advancing Translational Sciences (NCATS), 2008).
